AHR act: activates the human aryl hydrocarbon receptor; P35869; AHR-responsive luciferase reporter cells, luminescence; activation, % at 5 µM; actives 2.5% (n = 320,000); AID 2796; in the data active means activation above about 47%
Target sequence (P35869 whole entry, looked up): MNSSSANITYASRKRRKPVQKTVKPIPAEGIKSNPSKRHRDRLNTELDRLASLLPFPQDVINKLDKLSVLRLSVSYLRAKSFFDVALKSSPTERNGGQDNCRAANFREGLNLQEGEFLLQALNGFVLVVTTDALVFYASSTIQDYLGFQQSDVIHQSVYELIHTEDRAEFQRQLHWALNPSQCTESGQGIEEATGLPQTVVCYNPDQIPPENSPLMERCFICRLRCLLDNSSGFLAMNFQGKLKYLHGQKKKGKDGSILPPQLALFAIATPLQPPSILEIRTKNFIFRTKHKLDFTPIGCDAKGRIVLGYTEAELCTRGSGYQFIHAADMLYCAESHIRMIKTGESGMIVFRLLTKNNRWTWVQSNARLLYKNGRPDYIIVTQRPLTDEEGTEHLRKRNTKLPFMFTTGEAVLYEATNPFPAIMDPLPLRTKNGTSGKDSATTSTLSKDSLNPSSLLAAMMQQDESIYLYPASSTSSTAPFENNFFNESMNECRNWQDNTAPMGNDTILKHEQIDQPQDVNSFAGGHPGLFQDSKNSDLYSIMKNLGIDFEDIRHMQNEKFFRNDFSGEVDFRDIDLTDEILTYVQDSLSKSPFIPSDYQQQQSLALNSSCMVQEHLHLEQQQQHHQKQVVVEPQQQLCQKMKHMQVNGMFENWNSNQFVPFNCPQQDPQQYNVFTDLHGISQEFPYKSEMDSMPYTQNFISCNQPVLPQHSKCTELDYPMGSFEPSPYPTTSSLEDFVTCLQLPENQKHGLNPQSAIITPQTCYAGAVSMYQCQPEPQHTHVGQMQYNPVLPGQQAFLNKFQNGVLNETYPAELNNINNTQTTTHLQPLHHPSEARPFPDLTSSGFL
esBAF inh: blocks esBAF chromatin remodeling in mouse ES cells; reporter increase, % at 12.5 µM; AID 602393; Bmi1-luciferase knock-in reporter, 24 h; 100% = twice the neutral-well signal; actives 2% (n = 350,000); in the data active means activation above about 40%; inconclusive means no clear call, values can overlap the other calls;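 further: a rise in the Bmi1 reporter signal indicates esBAF inhibition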
MITF TRPM1 HTS: activators of MITF-driven TRPM1 promoter activity in SK-MEL-5 cells. SK-MEL-5 TRPM1-promoter luciferase, 24 h; % of positive control, neutral wells = 0. activation, % at 12.5 µM. actives 0.75% (n = 300,000). AID 588334;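 active means mean activation of at least 80% with every replicate also reaching 80%; inconclusive means mean reaches 80% but some replicate falls short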
GAA850 FXN act: activators of GAA850 frataxin (FXN) promoter; HEK293 lucGAA850 FXN promoter luciferase reporter, 24 h; percent of 10 µM SAHA response; activation, % at 6 µM; actives 0.56% (n = 360,000); AID 540364;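 active means activation above the average of all compounds screened plus 3 SD, cutoff fixed separately per campaign, cut at about 7.5% in these data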
Wnt act: Wnt/beta-catenin pathway activation; Wnt/beta-catenin reporter cell assay, activator, plate reader; activation, % at 9.35 µM; actives 1.2% (n = 300,000); in the data active means activation above about 30%, passing the limit was not always enough; inconclusive means no clear call, values can overlap the other calls
A number is an active result; n = inactive; u = inconclusive; x = no result given. An excerpt weighted towards active compounds, which were near 4.2% of everything screened.

SMILES | AHR act | esBAF inh | MITF TRPM1 HTS | GAA850 FXN act | Wnt act
Cc1ccccc1Cn1ccc(NC(=O)c2cc3ncc(Br)cn3n2)n1 | n | n | n | n | n
CO[C@@H]1CN(C)C(=O)c2ccc(NC(=O)Nc3ccccc3Cl)cc2OC[C@@H](C)N(C)C[C@H]1C | x | n | x | x | x
CC(OC(=O)c1ccccc1C(=O)N(C)c1ccccc1)C(=O)Nc1ccc(C(N)=O)cc1 (stereo not given) | n | n | n | n | n
COCCCN1C(=O)c2[nH]nc(-c3ccccc3O)c2C1c1ccc(Cl)cc1 (stereo not given) | n | n | x | n | n
CCC(=O)N[C@@H]1CC[C@@H](CC(=O)NCc2ccccc2F)O[C@@H]1CO | x | n | x | x | x
CCOc1ccc(-c2c(C(=O)N/N=C/c3ccccc3)nnn2-c2nonc2N)cc1 | n | n | x | n | 34
O=C(C[C@H]1CC[C@H](NC(=O)c2ccncc2)[C@H](CO)O1)NCC1CC1 | x | n | x | x | x
C[C@H](CO)N1C[C@H](C)[C@H](CN(C)C(=O)Cc2cccnc2)Oc2ncc(C#Cc3ccccc3F)cc2C1=O | x | n | x | x | x
COc1ccccc1-c1cc(C(=O)N2CCCC2)no1 | n | n | n | n | 36.9
Cc1cnc(NC(=O)c2ccc(OCC3CCCO3)cc2)s1 (stereo not given) | n | n | n | n | n
C/C(=N\NC(=O)c1cccnc1)c1cccc([N+](=O)[O-])c1 | n | x | n | n | n
C[C@@H]1CN([C@@H](C)CO)C(=O)c2cccc(NC(=O)c3nc4ccccc4s3)c2O[C@@H]1CN(C)C(=O)NC1CCCCC1 | x | n | x | x | x
COc1ccc(NC(=O)Nc2ccc3c(c2)C(=O)N([C@H](C)CO)C[C@H](C)[C@H](CN(C)Cc2ccc(Cl)c(Cl)c2)OCCCC[C@@H](C)O3)cc1 | x | n | x | x | x
O=C(C[C@@H]1CC[C@@H](NC(=O)Nc2cc(F)ccc2F)[C@H](CO)O1)NCc1ccccn1 | x | n | x | x | x
Cc1ccc(C)c(Nc2nc(N)c3ccccc3n2)c1 | n | x | n | n | 33
C#CCSc1nnc(-c2ccc(O)cc2)o1 | n | 69 | u | n | 46
CCn1c(-c2cc(-c3ccccc3)sc2N)n[nH]c1=S | 73 | x | x | n | n
Fc1cccc(NCc2cn3ccccc3n2)c1 | n | 60 | x | n | x
COc1ccc(-c2ccc(-c3noc(-c4ccco4)n3)c(OC)n2)cc1 | n | 48 | n | n | n
COc1ccccc1/C=N/NC(=O)c1ccc2c(c1)OCO2 | 51 | n | n | n | n
CO[C@H]1CC[C@H]2CCN(C)C(=O)C[C@H](c3ccccc3)CN(C)C(=O)c3cc(C#N)ccc3OC[C@H]1O2 | x | n | x | x | x
Cc1ccc(S(=O)(=O)N[C@H]2CC[C@H](CCNC(=O)C3CCOCC3)O[C@@H]2CO)cc1 | x | n | x | x | x
COc1ccccc1C(=O)N/N=C/c1ccc2c(c1)OCO2 | 50 | n | n | n | n
COc1ccc(S(=O)(=O)Nc2ccc3c(c2)C(=O)N([C@H](C)CO)C[C@H](C)[C@H](CN(C)Cc2ccncc2)OCCCC[C@@H](C)O3)cc1 | x | n | x | x | x
O=C(CCCN1CCC(C(=O)c2ccc(F)cc2)CC1)c1ccc(F)cc1 | n | n | n | n | n
SMILES | AHR act | esBAF inh | MITF TRPM1 HTS | GAA850 FXN act | Wnt act
Cc1cn(-c2ccc(Br)cc2)[nH]c1=O | n | 52 | n | n | n
CN1C(=O)c2cc(NC(=O)Nc3ccccc3F)ccc2OC[C@@H]2O[C@@H](CC(=O)O)CC[C@H]21 | x | n | x | x | x
Cc1cc(NC(=O)CSc2nc(-c3cccs3)cc(C(F)(F)F)n2)no1 | n | n | n | n | x
C[C@H]1CN([C@@H](C)CO)C(=O)c2cccc(NC(=O)Nc3ccc(C(F)(F)F)cc3)c2O[C@@H]1CN(C)S(C)(=O)=O | x | n | x | x | x
O=C(Nc1ccc2oc(-c3ccccc3F)nc2c1)c1ccccc1F | n | 85 | n | n | n
O=[N+]([O-])c1ccc(N/N=C\c2cccnc2)nc1 | n | x | 99.0 | n | n
CN1[C@@H]2Cn3c(ccc(-c4ccncc4)c3=O)[C@H]1[C@@H](C(=O)NC1CCCCC1)[C@@H]2CO | x | n | x | x | x
O=C(NCc1cc2ccccc2[nH]1)c1ccccc1F | 47.6 | n | n | n | n
CCOc1ccc2nc(N3C(=O)CNC3=S)sc2c1 | n | n | x | n | 51
COC(=O)c1ccc(COC(=O)c2ccc(N(C)C)cc2)cc1 | n | n | n | n | x
Cc1ccc(-c2nnc(Oc3cccc(C)c3)c3ccccc23)cc1 | n | 53 | n | n | n
CCCCc1nc2cc(C(=O)N3CCCCC3C(=O)OC)ccc2o1 (stereo not given) | n | 64 | n | n | n
Cc1c(C(=O)Nc2ccc(F)cc2)nnn1-c1cccc(C(F)(F)F)c1 | n | n | n | n | n
Cc1cc(C)n2nc(C(=O)Nc3c(C)nn(Cc4ccc(F)cc4)c3C)cc2n1 | n | n | n | n | n
COc1ccc(CN(C)C[C@@H]2Oc3ccc(NC(=O)Nc4ccc(F)cc4)cc3CC(=O)N([C@@H](C)CO)C[C@@H]2C)cc1 | x | n | x | x | x
CNC[C@@H]1OCCCC[C@H](C)Oc2ccc(NC(=O)c3ccncc3)cc2C(=O)N([C@H](C)CO)C[C@@H]1C | x | n | x | x | x
C[C@H](CO)N1C[C@H](C)[C@H](CN(C)Cc2ccc(Oc3ccccc3)cc2)Oc2ccc(NS(C)(=O)=O)cc2C1=O | x | n | x | x | x
Cc1ccccc1NC(=O)c1ccc(-n2cncn2)nc1 | 121 | n | x | n | n
C[C@@H]1CN([C@H](C)CO)C(=O)c2cc(NC(=O)Nc3ccccc3)ccc2O[C@H]1CN(C)Cc1ccccc1 | x | n | x | x | x
CCC(C)NC(=O)c1ccccc1-c1ccccc1C(=O)NC(C)CC (stereo not given) | n | n | n | n | n
C[C@H](CO)N1C[C@H](C)[C@@H](CN(C)Cc2ccncc2)Oc2cc(C#CC3CC3)ccc2S1(=O)=O | x | n | x | x | x
Cc1ccccc1C(=O)Nc1cccc(-c2ccc(N3CCOCC3)nn2)c1 | n | 59.8 | n | n | n
CCOC(=O)c1ccc2nc(Nc3nc4ccc(F)cc4s3)sc2c1 | n | x | n | n | n
COc1ccc(Nc2cc(C)nc(NCc3ccccc3)n2)cc1 | n | x | x | n | n
CN1CCN(C(=O)C[C@H]2CC[C@@H]3[C@H](COC[C@@H](O)CN3Cc3ccc(Oc4ccccc4)cc3)O2)CC1 | x | n | x | x | x
SMILES | AHR act | esBAF inh | MITF TRPM1 HTS | GAA850 FXN act | Wnt act
CN(C)c1ccc(C(=O)OCc2ccccc2)cc1 | n | 50 | n | n | x
O=C(Nc1ccccc1)c1cc2ccccc2s1 | x | 45 | n | n | n
COc1ccc(NC(=O)c2cc(C(C)C)on2)c(OC)c1 | n | 50 | n | n | n
CCn1nnnc1SCC(=O)Nc1ccc(F)cc1 | n | n | n | n | n
Cc1cc(C)c2c(N)c(C(=O)NN)sc2n1 | n | x | n | n | n
N/C(=N\OC(=O)c1ccc2c(c1)OCO2)c1ccc(Cl)cc1 | n | n | 106 | n | n
CC(=O)Nc1ccc2nc3ccccc3nc2c1 | n | 42 | x | n | 47
Cc1ccc(OCc2cc(C(=O)N3CCC(c4ccccc4Cl)C3)no2)cc1C (stereo not given) | n | 57.1 | n | n | n
Cc1c(C)n(CCCN(C)C)c2ncnc(NCc3ccccc3)c12 | n | n | n | n | n
N#C/C(=N\Nc1cccc2ccccc12)c1nnc2n1CCCCC2 | 54 | x | n | n | n

Compound activity deposited in PubChem by several laboratories.
